# Laboratory results published in ChEMBL document CHEMBL4808148, “HDAC6 screening dataset using tau-based substrate in an enzymatic assay yields selective inhibitors and activators” (2021).
# Values joined by “and” are separate entries in the source; they are usually repeats but may differ in a detail not shown here. Identical values can stand only once. Out of some 5,600 compounds screened, about 150 (2.7%) showed an effect of 50% or more. Shown is part of a subset that was picked to be rich in strong results.
# Tests used:
# [1] = target: T1, Protein deacetylase HDAC6 (Homo sapiens) (UniProt Q9UBN7); conditions: at 10 µM
# T1 sequence (whole entry): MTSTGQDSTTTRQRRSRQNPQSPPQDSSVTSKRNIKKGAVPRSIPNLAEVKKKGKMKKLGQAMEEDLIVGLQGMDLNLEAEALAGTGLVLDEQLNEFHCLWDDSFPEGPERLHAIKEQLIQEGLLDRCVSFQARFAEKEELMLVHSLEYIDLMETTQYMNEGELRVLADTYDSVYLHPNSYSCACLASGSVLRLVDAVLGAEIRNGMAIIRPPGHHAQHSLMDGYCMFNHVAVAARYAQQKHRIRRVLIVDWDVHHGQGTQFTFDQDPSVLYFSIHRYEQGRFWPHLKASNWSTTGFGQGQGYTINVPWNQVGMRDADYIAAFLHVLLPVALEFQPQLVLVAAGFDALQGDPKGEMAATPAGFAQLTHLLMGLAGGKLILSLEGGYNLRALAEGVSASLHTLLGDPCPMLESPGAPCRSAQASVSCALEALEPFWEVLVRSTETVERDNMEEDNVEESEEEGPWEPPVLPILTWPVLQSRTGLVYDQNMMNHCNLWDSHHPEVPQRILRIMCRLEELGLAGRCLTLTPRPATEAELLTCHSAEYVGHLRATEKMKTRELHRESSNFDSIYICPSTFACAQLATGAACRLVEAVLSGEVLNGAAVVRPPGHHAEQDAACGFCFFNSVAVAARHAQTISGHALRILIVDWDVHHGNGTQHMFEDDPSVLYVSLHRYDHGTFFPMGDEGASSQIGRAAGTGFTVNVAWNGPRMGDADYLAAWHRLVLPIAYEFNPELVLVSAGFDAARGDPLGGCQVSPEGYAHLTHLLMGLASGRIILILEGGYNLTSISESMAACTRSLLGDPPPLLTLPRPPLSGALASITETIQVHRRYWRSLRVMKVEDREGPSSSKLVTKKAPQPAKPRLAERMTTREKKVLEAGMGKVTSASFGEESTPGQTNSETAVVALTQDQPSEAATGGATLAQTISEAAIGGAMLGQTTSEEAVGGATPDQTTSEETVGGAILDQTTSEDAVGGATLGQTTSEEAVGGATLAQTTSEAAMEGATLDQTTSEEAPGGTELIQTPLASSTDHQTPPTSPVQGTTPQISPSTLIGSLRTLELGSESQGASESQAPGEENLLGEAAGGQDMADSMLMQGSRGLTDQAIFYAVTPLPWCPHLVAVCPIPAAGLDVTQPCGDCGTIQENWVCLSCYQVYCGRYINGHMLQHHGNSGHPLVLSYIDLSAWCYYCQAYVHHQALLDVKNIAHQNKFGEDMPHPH
# [2] = target: Protein deacetylase HDAC6 (Homo sapiens) (UniProt Q9UBN7); conditions: at 10 µM; remark: listed apart in the source
Compound,inhibition [1],inhibition [2] [%]
O=C(O)Cc1nn(Cc2nc3cc(C(F)(F)F)ccc3s2)c(=O)c2ccccc12,-1.1%,
O=C(/C=C/C=C/c1ccc2c(c1)OCO2)N1CCCCC1,61.2%,
Nc1ccc(S(N)(=O)=O)cc1,-5.55%,
C[C@H](N)C(=O)O,-3.75%,
COc1ccc(-c2coc3cc(O)ccc3c2=O)cc1,62.6%,
CCc1nn(CCO)c(CC)c1Oc1cc(C#N)cc(C#N)c1,-5.93%,
CC(=O)OC1C[C@H]2C(C)(C)C(=O)C=C[C@]2(C)[C@H]2CC[C@@]3(C)[C@H](c4ccoc4)OC(=O)[C@H]4O[C@]43[C@]12C (some centres not stated),-9.28%,
Cc1ccc(S(=O)(=O)Nc2nc3ccccc3nc2Nc2ccc3nsnc3c2)cc1,1.65%,
CSc1ccc([C@H]2CN3CCC[C@H]3c3ccccc32)cc1 (racemic),-1.09%,
COc1ccc(C(=O)c2ccccc2O)c(O)c1,6.28%,
O=C(O)Cc1cccc2c(=O)cc(-c3ccccc3)oc12,2.51%,
O=C(NC1CCC1)c1ccc(C#Cc2cccc(F)c2)nc1,24.9%,
COc1cc2nc(N3CCN(C(=O)COc4c(OC)cccc4C(C)C)CC3)nc(N)c2cc1OC,4.56%,
N[C@@H](CC(=O)NO)C(=O)O,-1.74%,
N=C(N)c1ccc(/N=N/Nc2ccc(C(=N)N)cc2)cc1,-8.86%,
O=C(O)c1cc([N+](=O)[O-])ccc1NCCCc1ccccc1,52.3%,
COc1ccc2[nH]c(SCc3ncc(C)c(OC)c3C)nc2c1,7.26%,
CC(=O)CC(=O)O,-2.94%,
O=C1OC2(c3cc(I)c(O)c(I)c3Oc3c2cc(I)c(O)c3I)c2c(Cl)c(Cl)c(Cl)c(Cl)c21,31.9% and 41.8%,
CCCCCCCCCCCCCCCCNc1ccc(C(=O)O)cc1,2.63%,
Cc1sc(C)c(C(=O)NC2(c3ccc(C(=O)O)cc3)CC2)c1Cc1ccc(C(F)(F)F)cc1,3.37%,
O=C(O)CCCc1ccccc1,-4.8%,
O=C(O)CN1C(=O)c2cccc3cccc(c23)C1=O,5.8%,
Cc1ccc(-c2cn3c4c(sc3n2)CCCC4)cc1,95.1%,
Cc1cccc(C#Cc2ccccc2)n1,94.7%,
O=C(O)c1cc(-c2ccccc2)nc2ccccc12,-1.66%,

Compound,inhibition [1],inhibition [2] [%]
COc1cc2c(cc1OC)CN(C(=O)[C@@H](NCc1ccncc1)C(C)(C)C)CC2,-4.01%,
Nc1ccc(S(=O)(=O)Nc2ccccn2)cc1,2.21%,
COc1ccc(CNC(=O)c2sc3nc(C)cc(C)c3c2N)cc1,13.2%,
Cc1noc(C)c1-c1cc(O)cc(C(O)c2ccccc2)c1 (configuration not stated),2.55%,
CCN(CCNC(=O)Nc1ccccc1Br)c1cccc(C)c1,-8.23%,
CC(C(=O)O)c1ccc2c(c1)CC(=O)c1ccccc1S2 (configuration not stated),-3.15%,
Nc1ccc(C(=O)O)c(O)c1,-3.77%,
CCOc1ccc2nc(S(N)(=O)=O)sc2c1,1.88%,
Nc1nccs1,-0.93%,
CNC(=O)O[C@H]1COc2ccc(N3CCN(C4COC4)CC3)cc2[C@@H]1NC(=O)c1ccc(F)cc1,-3.83%,
CCOc1ccc(-n2c([C@@H](C)N(Cc3cccnc3)C(=O)Cc3ccc(OC(F)(F)F)cc3)nc3ncccc3c2=O)cc1,-2.97%,
Cc1[nH]nc(C(F)(F)F)c1Cc1sc2c(c1C(=O)N1C[C@](C)(O)CO1)c(=O)n(C)c(=O)n2C(C)C,7.6%,
CCOc1ccc(NC(=S)N2CCC(C(O)(c3ccccc3)c3ccccc3)CC2)cc1,-1.16%,
c1ccc(-c2n[nH]c3c2oc2ccccc23)cc1,70.2%,
CC(=O)Nc1ccc(C(=O)Nc2ccccc2N)cc1,0.93%,
CN[C@@H](C)C(=O)N[C@H](C(=O)N1CCC[C@H]1C(=O)Nc1sc(-c2ncco2)nc1-c1ccccc1)C1CCCCC1,-6.76%,
Nc1nc(N)c2nc(-c3cccc(O)c3)cnc2n1,66.2%,
Nc1ccc(/N=N/c2ccccc2)c(N)n1,78.3%,
COc1ccc(-c2cc(=S)ss2)cc1,67.3%,
"OXALIPLATIN, CHEMBL414804",,-4.35
CN(C)Cc1c(C(=O)NCCOc2ccc(C(=O)NO)cc2)oc2ccccc12,97.9%,
Cc1ccc(-c2ncn(-c3ccc(Nc4nccc(-c5cccc(N6CCOCC6)c5)n4)cc3)n2)cn1,14.5%,
O=C(O)/C=C\c1c[nH]cn1,-0.7%,
CS(=O)(=O)Nc1ccc2oc3c(OC(F)F)ccc(C(=O)Nc4c(Cl)cncc4Cl)c3c2c1,-3.43%,
CC(C)(N)c1nc(-c2ccc(OC(F)(F)F)cc2)c[nH]1,3.83%,
N=C1NC(=O)/C(=C/c2ccc(O)cc2)S1,14%,
